# From PubChem BioAssay
# A number with no mark means an inactive call.
# Experiment: MM1S myeloma cell viability, profiling panel, resazurin fluorescence, basal, 24 h, PK04 Diversity Set (AID 1174);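 note: MM1S multiple myeloma cell line; test concentration not given here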
# Settings: higher = more signal, called active from +8 up or from −8 down
row,SMILES,z-score
1,CCCNC(=O)[C@@]1(Sc2ccc(C)cc2)CC(=O)N(Cc2ccccc2Cl)[C@@H]1c1ccc(CO)cc1I,-3.58
2,C=CCN1Cc2ccccc2[C@H]2OC(c3ccc(OCCCO)cc3)=N[C@@]2(CCS(=O)(=O)c2ccccc2)C1=O,-0.321
3,[N-]=[N+]=Nc1ccccc1C[C@]1(C(=O)N2CCOCC2)N=C(c2ccc(OCCCO)cc2)O[C@H]1c1ccccc1N=[N+]=[N-],-3.41
4,C[C@]1(C(=O)O)c2ccccc2C(=O)N(Cc2cc(F)cc(C(F)(F)F)c2)[C@H]1c1ccc(CO)cc1,0.449
5,CC(C)c1nc2cc(Br)ccc2c(=O)o1,-0.47
6,CN(C)CCCC[C@@H]1NC(=O)[C@H]2C[C@@H](C(=O)O)[C@@H](c3ccc(O)cc3)N2C1=O,0.41
7,CN1C(=O)C2C(C3CC3)C=C3CN(Cc4cccc(Cl)c4)[C@@H]([C@@H](O)Cc4ccccc4)C3C2C1=O (stereo partly specified),0.076
8,C=CCC(OC(C)=O)[C@@H]1[C@@H](N(Cc2ccc(-c3cccc(C(F)(F)F)c3)o2)C(=O)c2ccc(-c3ccccc3)cc2)c2cc(OCCCO)ccc2N1C(=O)c1ccc2ccccc2c1 (stereo partly specified),0.314
9,CCCCC(O)C1C=CC2C(=O)N(c3ccccc3)C(=O)C2N1Nc1ccc(C#N)cc1 (stereo unspecified),0.0125
10,NC(=O)N1C(=O)C2C(C1=O)C1C=C(CCCO)C2C(c2ccc(CN3CCCC3)cc2)N1Cc1sc2ccccc2c1Cl (stereo unspecified),-1.29
11,CC(C)=CCCC(C)=CC(O)C1C=CC2C(=O)NC(=O)C2N1Nc1ccccn1 (stereo unspecified),-0.58
